About 2,000 (36%) of roughly 5,500 compounds were called active. Inconclusive results (about 18%) are left out. Some of the results follow. Unmarked numbers belong to inactive results. Cut-off read from the data, not from the text of the source: active = normalized growth mostly below about 0.91 (no sharp cut-off); inconclusive = no clear call, values can overlap the other calls; inactive = mostly above about 0.92.
Assay: chemical genetic growth profiling, strain panel (AID 1159580);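 note: tested at 20 µM; growth read once vehicle control cultures reached saturation at 30 °C; 1 = growth at the plate median or of vehicle wells; lower values mean less growth of the strain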
Details: S. cerevisiae deletion strains, growth OD

SMILES: O=C(Nc1ccc(F)c(Cl)c1)c1ccccc1O
- normalized growth (locus YAR019C, strain CDC15, stronger effect = lower value): 0.9
- normalized growth (locus YBL105C, strain PKC1, stronger effect = lower value): 0.897 (active)
- normalized growth (locus YBR135W, strain CKS1, stronger effect = lower value): 0.888 (active)
- normalized growth (locus YBR136W, strain MEC1, stronger effect = lower value): 0.899
- normalized growth (locus YBR160W, strain CDC28, stronger effect = lower value): 0.899
- normalized growth (locus YDL017W, strain CDC7, stronger effect = lower value): 0.895 (active)
- normalized growth (locus YDL028C, strain MPS1, stronger effect = lower value): 0.897
- normalized growth (locus YDL101C, strain DUN1, stronger effect = lower value): 0.951
- normalized growth (locus YDL108W, strain KIN28, stronger effect = lower value): 0.896 (active)
- normalized growth (locus YDL132W, strain cdc53, stronger effect = lower value): 0.879 (active)
- normalized growth (locus YDL214C, strain PRR2, stronger effect = lower value): 0.83
- normalized growth (locus YDR052C, strain DBF4, stronger effect = lower value): 0.884 (active)
- normalized growth (locus YDR054C, strain cdc34, stronger effect = lower value): 0.885
- normalized growth (locus YDR226W, strain ADK1, stronger effect = lower value): 0.877 (active)
- normalized growth (locus YDR477W, strain SNF1, stronger effect = lower value): 0.834
- normalized growth (locus YER123W, strain YCK3, stronger effect = lower value): 0.76
- normalized growth (locus YER133W, strain GLC7, stronger effect = lower value): 0.862
- normalized growth (locus YFL009W, strain cdc4, stronger effect = lower value): 0.888 (active)
- normalized growth (locus YFL029C, strain CAK1, stronger effect = lower value): 0.884
- normalized growth (locus YFR003C, strain YPI1, stronger effect = lower value): 0.897 (active)
- normalized growth (locus YFR019W, strain FAB1, stronger effect = lower value): 0.904
- normalized growth (locus YFR028C, strain CDC14, stronger effect = lower value): 0.884 (active)
- normalized growth (locus YGR040W, strain KSS1, stronger effect = lower value): 0.819
- normalized growth (locus YGR052W, strain FMP48, stronger effect = lower value): 0.8
- normalized growth (locus YGR092W, strain DBF2, stronger effect = lower value): 0.519
- normalized growth (locus YHR030C, strain SLT2, stronger effect = lower value): 0.768 (active)
- normalized growth (locus YHR079C, strain IRE1, stronger effect = lower value): 0.632
- normalized growth (locus YHR082C, strain KSP1, stronger effect = lower value): 0.76
- normalized growth (locus YHR205W, strain SCH9, stronger effect = lower value): 0.747
- normalized growth (locus YIL147C, strain SLN1, stronger effect = lower value): 0.895
- normalized growth (locus YJL095W, strain BCK1, stronger effect = lower value): 0.676
- normalized growth (locus YJL128C, strain PBS2, stronger effect = lower value): 0.846
- normalized growth (locus YJL157C, strain FAR1, stronger effect = lower value): 0.803
- normalized growth (locus YJR016C, strain ILV3, stronger effect = lower value): 0.895 (active)
- normalized growth (locus YJR066W, strain TOR1 (second series), stronger effect = lower value): 0.882
- normalized growth (locus YJR066W, strain TOR1, stronger effect = lower value): 0.745
- normalized growth (locus YKL048C, strain ELM1, stronger effect = lower value): 0.893
- normalized growth (locus YKL067W, strain YNK1, stronger effect = lower value): 0.825
- normalized growth (locus YKL101W, strain HSL1, stronger effect = lower value): 0.807
- normalized growth (locus YKL193C, strain SDS22, stronger effect = lower value): 0.885 (active)
- normalized growth (locus YKL203C, strain TOR2, stronger effect = lower value): 0.863
- normalized growth (locus YLR113W, strain HOG1, stronger effect = lower value): 0.669 (active)
- normalized growth (locus YLR133W, strain CKI1, stronger effect = lower value): 0.762
- normalized growth (locus YLR403W, strain SFP1, stronger effect = lower value): 0.743
- normalized growth (locus YML070W, strain DAK1, stronger effect = lower value): 0.777
- normalized growth (locus YMR001C, strain CDC5, stronger effect = lower value): 0.891
- normalized growth (locus YMR205C, strain PFK2 (second series), stronger effect = lower value): 0.769
- normalized growth (locus YMR277W, strain FCP1, stronger effect = lower value): 0.9
- normalized growth (locus YNL006W, strain LST8, stronger effect = lower value): 0.893 (active)
- normalized growth (locus YNL020C, strain ARK1, stronger effect = lower value): 0.745
- normalized growth (locus YNL161W, strain CBK1, stronger effect = lower value): 0.904
- normalized growth (locus YNL183C, strain NPR1, stronger effect = lower value): 0.759
- normalized growth (locus YNL207W, strain RIO2, stronger effect = lower value): 0.893
- normalized growth (locus YNL222W, strain SSU72, stronger effect = lower value): 0.906
- normalized growth (locus YNL307C, strain MCK1 (second series), stronger effect = lower value): 0.833
- normalized growth (locus YOL078W, strain AVO1, stronger effect = lower value): 0.897
- normalized growth (locus YOL136C, strain PFK27, stronger effect = lower value): 0.846
- normalized growth (locus YOR061W, strain CKA2, stronger effect = lower value): 0.842
- normalized growth (locus YOR119C, strain RIO1, stronger effect = lower value): 0.936
- normalized growth (locus YOR231W, strain MKK1, stronger effect = lower value): 0.829
- normalized growth (locus YOR329C, strain SCD5, stronger effect = lower value): 0.913
- normalized growth (locus YPL031C, strain PHO85, stronger effect = lower value): 0.796
- normalized growth (locus YPL153C, strain RAD53, stronger effect = lower value): 0.799
- normalized growth (locus YPL204W, strain HRR25, stronger effect = lower value): 0.797
- normalized growth (locus YPL209C, strain IPL1, stronger effect = lower value): 0.895 (active)
- normalized growth (locus YPL256C, strain CLN2, stronger effect = lower value): 0.756 (active)
- normalized growth (locus YPR025C, strain CCL1, stronger effect = lower value): 0.894 (active)
- normalized growth (locus YPR106W, strain ISR1, stronger effect = lower value): 0.911
- normalized growth (locus YPR111W, strain DBF20, stronger effect = lower value): 0.887
- normalized growth (strain NNK1, stronger effect = lower value): 0.899
- normalized growth (strain TSCII, stronger effect = lower value): 0.892

SMILES: CC1CCN(CC[C@H]2CCCN2S(=O)(=O)c2cccc(O)c2)CC1
- normalized growth (locus YAL040C, strain CLN3, stronger effect = lower value): 0.99
- normalized growth (locus YCL061C, strain MRC1 (second series), stronger effect = lower value): 1
- normalized growth (locus YDR363W, strain ESC2, stronger effect = lower value): 0.986
- normalized growth (locus YER002W, strain NOP16, stronger effect = lower value): 0.989
- normalized growth (locus YGR078C, strain PAC10, stronger effect = lower value): 1.02
- normalized growth (locus YMR263W, strain SAP30, stronger effect = lower value): 1
- normalized growth (locus YMR307W, strain GAS1, stronger effect = lower value): 1.03
- normalized growth (locus YNL128W, strain TEP1, stronger effect = lower value): 1.01
- normalized growth (locus YNL175C, strain NOP13, stronger effect = lower value): 1.01
- normalized growth (locus YNL197C, strain WHI3, stronger effect = lower value): 1.01
- normalized growth (locus YNL224C, strain SQS1, stronger effect = lower value): 1
- normalized growth (locus YNL322C, strain KRE1, stronger effect = lower value): 0.984
- normalized growth (locus YOR083W, strain WHI5 (second series), stronger effect = lower value): 1.03
